{
  "source": "PubChem BioAssay AID463193",
  "about": "(University of Pittsburgh Molecular Library Screening Center, 2010)",
  "note": "The campaign covered roughly 190,000 compounds. About 1,900 (1%) were called active.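 How the source made its calls: active means percentage of spot-positive cells more than 3 SD above its plate mean, without a fluorescence outlier flag or 80% toxicity; inconclusive means no clear call, values can overlap the other calls; inactive means the rest.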 What follows is part of a selection rich in actives, with near analogues and random picks from the rest.",
  "data": [
    {"experiment": "GFP-LC3 puncta formation changes – imaging, high-content, MEF GFP-LC3, primary screen (AID 463193);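 on % cells with GFP-LC3 spots: spot-positive cell cutoff set from DMSO-treated cells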;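 on toxicity: cell loss after 18 h compound exposure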", "details": "autophagy, at 10 µM; % cells with GFP-LC3 spots: stronger effect = higher value; toxicity: measured here: cell loss, nuclei count", "units": {"toxicity": "%"}, "values": [
      {"smiles": "COc1ccc(CN2CN(C3CCCC3)CSC2=S)cc1", "% cells with GFP-LC3 spots": "6.4% (inactive)", "toxicity": -8.41},
      {"smiles": "O=C(CN(c1ccccc1)S(=O)(=O)c1ccc(Cl)cc1)Nc1ccccc1C(=O)N1CCCC1", "% cells with GFP-LC3 spots": "9.32% (inactive)", "toxicity": 0.638},
      {"smiles": "CCCCN(CC)C(=O)c1ccccc1Oc1ccccc1", "% cells with GFP-LC3 spots": "7.48% (inactive)", "toxicity": -0.889},
      {"smiles": "O=C(O)CCn1c(SCc2cc(=O)n3ccccc3n2)nc2ccsc2c1=O", "% cells with GFP-LC3 spots": "0.605% (inactive)", "toxicity": 8.22},
      {"smiles": "Cc1cc2c(C)nc(N/N=C/c3ccccc3)nc2o1", "% cells with GFP-LC3 spots": "16.3% (inactive)", "toxicity": 2.3},
      {"smiles": "COc1ccc2c(c1)CCc1c(C(=O)N3CCCC3)noc1-2", "% cells with GFP-LC3 spots": "25.2% (active)", "toxicity": 71.1},
      {"smiles": "CCc1cccc(NC(=O)CCC(=O)O)c1", "% cells with GFP-LC3 spots": "4.04% (inactive)", "toxicity": 8.61},
      {"smiles": "COc1ccc(NC(=O)C(=O)NCC(=O)Nc2cccc(C(F)(F)F)c2)cc1", "% cells with GFP-LC3 spots": "8.9% (active)", "toxicity": 11.1},
      {"smiles": "CCCCNC(=O)CCn1c(=O)c2ccccc2n(Cc2cc(C)ccc2C)c1=O", "% cells with GFP-LC3 spots": "8.22% (inactive)", "toxicity": -3.52},
      {"smiles": "Cn1c(SCC(=O)N2CCCc3ccccc32)nc2ccccc2c1=O", "% cells with GFP-LC3 spots": "11.1% (active)", "toxicity": 28.2},
      {"smiles": "Clc1cc(-c2ccc(/C=N/n3cnnc3)o2)ccc1Br", "% cells with GFP-LC3 spots": "8.69% (inactive)", "toxicity": 20.9},
      {"smiles": "Cc1cc(C)c2c(n1)nn1c(N3CCN(c4cccc(Cl)c4)CC3)cc(C)nc21", "% cells with GFP-LC3 spots": "11.4% (active)", "toxicity": 3.85},
      {"smiles": "CCOC12CC(C)(C)CC(C)(CC3=C1C(=O)CC(C)(C)C3)C2", "note": "(configuration not stated)", "% cells with GFP-LC3 spots": "4.26% (inactive)", "toxicity": 3.51},
      {"smiles": "Cc1ccc(/C([O-])=C(/C(=S)NCc2ccco2)[n+]2ccccc2)cc1[N+](=O)[O-]", "% cells with GFP-LC3 spots": "1.01% (inactive)", "toxicity": 4.63},
      {"smiles": "CN1CCN(NC(=O)c2ccc(S(=O)(=O)N3CCCCCC3)cc2)CC1", "% cells with GFP-LC3 spots": "1.83% (inactive)", "toxicity": 28},
      {"smiles": "O=C(O)c1cccc(N=NN2CCCCCC2)c1", "% cells with GFP-LC3 spots": "6.85% (inactive)", "toxicity": -1.54},
      {"smiles": "O=C(c1ccc(F)cc1)n1cc(C(=S)N2CCOCC2)c2ccccc21", "% cells with GFP-LC3 spots": "8.35% (inactive)", "toxicity": -13.5},
      {"smiles": "Cc1ccc(OCc2n[nH]c(=S)n2-c2ccccc2)cc1", "% cells with GFP-LC3 spots": "4.42% (inactive)", "toxicity": -18.6},
      {"smiles": "CCC(=O)/C=C1\\Sc2ccccc2N1CC", "% cells with GFP-LC3 spots": "7.46% (inactive)", "toxicity": -11.3},
      {"smiles": "O=C1CCCN1CCCNC(=S)Nc1ccc(F)c(Cl)c1", "% cells with GFP-LC3 spots": "9.25% (inactive)", "toxicity": 10.7},
      {"smiles": "CCCCN1C(=O)/C(=C/C=C2/C=Cc3ccccc3N2CC)SC1=S", "% cells with GFP-LC3 spots": "36.6% (active)", "toxicity": 17.1},
      {"smiles": "COc1ccc(-n2ncc3c(N4CCc5ccccc54)ncnc32)cc1", "% cells with GFP-LC3 spots": "10.6% (active)", "toxicity": 12.2},
      {"smiles": "CCOc1ccccc1NC(=O)c1cccnc1", "% cells with GFP-LC3 spots": "1.43% (inactive)", "toxicity": 1.42},
      {"smiles": "Cn1cc(-c2ccccc2)cc(C#N)c1=O", "% cells with GFP-LC3 spots": "1.72% (inactive)", "toxicity": 2.28},
      {"smiles": "CCN1C(=O)/C(=C\\N2CCN(c3ccccc3)CC2)SC1=S", "% cells with GFP-LC3 spots": "1.26% (inactive)", "toxicity": -4.66},
      {"smiles": "O=C(NC(Nc1nc2ccc([N+](=O)[O-])cc2s1)(C(F)(F)F)C(F)(F)F)c1ccccc1", "% cells with GFP-LC3 spots": "31.8% (active)", "toxicity": 57.9},
      {"smiles": "CCOCCCNC(=O)C(NC(=O)c1ccc(=O)[nH]c1)c1ccc(Cl)cc1", "note": "(configuration not stated)", "% cells with GFP-LC3 spots": "28% (active)", "toxicity": 44.6},
      {"smiles": "COc1cc(/C=C/C2=CC(C)(C)NC(=S)N2)cc(OC)c1OC", "% cells with GFP-LC3 spots": "1.56% (inactive)", "toxicity": 6.84},
      {"smiles": "CCOc1ccc(CN2CCN(Cc3ccc(C)o3)CC2CCO)cc1", "note": "(configuration not stated)", "% cells with GFP-LC3 spots": "0.14% (inactive)", "toxicity": -9.23},
      {"smiles": "Cc1cc(C)c2c(n1)nn1c(N3CCOCC3)cc(C)nc21", "% cells with GFP-LC3 spots": "8.07% (inactive)", "toxicity": 5.9},
      {"smiles": "O=C(O)COc1ccc(/C=N/O)cc1Br", "% cells with GFP-LC3 spots": "17% (inactive)", "toxicity": 9.84},
      {"smiles": "CC1c2nc3ccccc3n2C(CC(=O)NCCCN2CCOCC2)C(=O)N1Cc1ccccc1", "note": "(configuration not stated)", "% cells with GFP-LC3 spots": "6.3% (inactive)", "toxicity": -3.99},
      {"smiles": "COC(=O)C1=C(NC(=O)C(C)(C)C)CCS1", "% cells with GFP-LC3 spots": "5.79% (inactive)", "toxicity": -3.16},
      {"smiles": "Cc1ccc2nc(-c3ccccn3)cc(C(=O)Nc3ccc4c(c3)OCO4)c2c1", "% cells with GFP-LC3 spots": "4.19% (inactive)", "toxicity": 13.2},
      {"smiles": "Cc1cc(C)c2c(n1)nn1c(-n3ccnc3)cc(C)nc21", "% cells with GFP-LC3 spots": "2.18% (inactive)", "toxicity": 8.53},
      {"smiles": "COc1ccc(OC)c(NC(=S)N2CCc3ccccc3C2)c1", "% cells with GFP-LC3 spots": "1.08% (inactive)", "toxicity": -17.2},
      {"smiles": "CCOc1ccc(N(CC(=O)NCCc2ccc(OC)cc2)S(C)(=O)=O)cc1", "% cells with GFP-LC3 spots": "1.57% (inactive)", "toxicity": -14.4},
      {"smiles": "O=C(Cc1cccc2ccccc12)Nc1ccc2oc(-c3ccccc3)nc2c1", "% cells with GFP-LC3 spots": "7.49% (inactive)", "toxicity": 12.1},
      {"smiles": "COc1ccc(Nc2nc(-c3ccccc3)cs2)cc1", "% cells with GFP-LC3 spots": "11.9% (inactive)", "toxicity": -34.3},
      {"smiles": "COc1ccc(C2CC(c3ccc(Cl)cc3Cl)Nc3nc(N)nn32)cc1OC", "note": "(configuration not stated)", "% cells with GFP-LC3 spots": "14.3% (active)", "toxicity": 1.79},
      {"smiles": "COc1cccc(NC(=S)N(CCc2c(C)[nH]c3ccccc23)Cc2ccco2)c1", "% cells with GFP-LC3 spots": "9.78% (inactive)", "toxicity": 16.6}
    ]}
  ]
}
